From PubChem BioAssay
Measured potencies and affinities stand elsewhere. Inconclusive results are not listed. Activity calls are given as the source filed them. Unless noted, how the calls were made is not given here.

Experiments:
[1] = cytotoxicity in PAX8-dependent RMG-1 cells, dose response, cell-based, cherry-pick (AID 687029;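 active means signal drop whose fitted half-maximal concentration is at most twice the top valid dose, in every test run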;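 further: cells exposed to compound for 96 hours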)
[2] = cytotoxicity in IOSE-T80 ovarian epithelial cells, dose response, selectivity assay for PAX8 inhibitor project, cell-based, cherry-pick (AID 687032;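 active means fitted half-maximal concentration for viability loss no higher than twice the top valid dose, in every repeat run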;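 further: cells exposed to compound for 96 h before reading; 0% = neutral control wells and -100% = 2 µM mitoxantrone kill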)
[3] = inhibitors of CMV-promoter luciferase reporter, dose response, counter-screen for Pax8 inhibitor project, cell-based, HEK293, luminescence, dry powder (AID 743020;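 active means signal-lowering compounds whose fitted half-maximal concentration is at or below twice the top tested dose in every run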;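 further: HEK293 cells stably expressing the CMV luciferase reporter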)
[4] = non-specific cell cytotoxicity, dose response, cytotoxicity control for PAX8 inhibitor project, plate reader, dry powder samples (AID 743021)
[5] = IGROV1 ovarian cancer cell cytotoxicity, dose response, PAX8 inhibitor project, plate reader, dry powder samples (AID 743043);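 further: more negative means fewer viable cells or more cytotoxicity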
[6] = NIH:OVCAR-3 ovarian cancer cell cytotoxicity, dose response, PAX8 inhibitor project, plate reader, dry powder samples (AID 743044); conditions: max activity: at 35 µM, active compounds read low unless noted
[7] = IOSE-T80 ovarian epithelial cell cytotoxicity, dose response, cytotoxicity control for PAX8 inhibitor project, plate reader, dry powder samples (AID 743045);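 further: 0% = neutral control median and -100% = positive control median; more negative values mean more cell killing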
[8] = A2780 ovarian cancer cell cytotoxicity, dose response, cytotoxicity control, plate reader, dry powder samples (AID 743046);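 further: 0% = neutral control wells and -100% = cytotoxic reference compound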
[9] = cytotoxicity in OVCAR8 ovarian cancer cells, dose response, PAX8 project, cell-based, plate reader, dry powder samples (AID 743197)

Measured: max activity

C[C@H](CO)N1C[C@H](C)[C@H](CN(C)Cc2ccc(Cl)c(Cl)c2)Oc2c(NS(=O)(=O)c3ccc(Cl)cc3)cccc2C1=O
inactive: [1] | [2] | [3] | [4] | [5] | [6] 53.6% | [7] | [8] | [9]

C[C@@H]1CN([C@H](C)CO)C(=O)c2cc(NC(=O)Nc3ccc(F)cc3)ccc2O[C@@H](C)CCCCO[C@H]1CN(C)C(=O)Nc1ccc(F)cc1
inactive: [1] | [2] | [3] | [4] | [5] | [6] 13.6% | [7] | [8] | [9]

COc1ccc(S(=O)(=O)N2CCCCN3[C@H](C2)[C@H](c2ccc(C#CC(C)C)cc2)[C@@H]3CO)cc1
inactive: [1] | [2] | [3] | [4] | [5] | [6] -13.1% [at 8 µM, active compounds read low] | [7] | [8] | [9]

C[C@H](CO)N1C[C@H](C)[C@H](CN(C)C(=O)NC2CCCCC2)Oc2cc(C#Cc3ccc(F)cc3)ccc2S1(=O)=O
inactive: [1] | [2] | [3] | [4] | [5] | [6] -20.7% | [7] | [8] | [9]

C[C@@H]1CCCCO[C@@H](CN(C)C(=O)Cc2ccccc2)[C@@H](C)CN([C@@H](C)CO)C(=O)c2cc(NC(=O)Nc3ccc(C(F)(F)F)cc3)ccc2O1
inactive: [1] | [2] | [3] | [4] | [5] | [6] -12.2% [at 16 µM, active compounds read low] | [7] | [8] | [9]

Cc1ccc(S(=O)(=O)Nc2ccc3c(c2)C(=O)N([C@@H](C)CO)C[C@@H](C)[C@@H](CN(C)Cc2ccc(Cl)c(Cl)c2)OCCCC[C@@H](C)O3)cc1
inactive: [1] | [2] | [3] | [4] | [5] | [6] -8.95% | [7] | [8] | [9]

C[C@H]1CN([C@@H](C)CO)C(=O)Cc2cc(NC(=O)Nc3ccc(C(F)(F)F)cc3)ccc2O[C@H]1CN(C)C(=O)NC1CCCCC1
inactive: [1] | [2] | [3] | [4] | [5] | [6] 30.7% [at 1.1 µM, active compounds read low] | [7] | [8] | [9]

Cc1ccc(S(=O)(=O)N(C)C[C@@H]2OCCCC[C@H](C)Oc3ccc(NS(=O)(=O)c4ccc(Cl)cc4)cc3C(=O)N([C@H](C)CO)C[C@H]2C)cc1
inactive: [1] | [2] | [3] | [4] | [5] | [6] 19.8% [at 0.5 µM, active compounds read low] | [7] | [8] | [9]

C[C@H](CO)N1C[C@H](C)[C@@H](CN(C)Cc2ccc(-c3ccccc3)cc2)Oc2ccc(NC(=O)Cc3ccccc3)cc2CC1=O
inactive: [1] | [2] | [3] | [4] | [5] | [6] -13.7% [at 0.5 µM, active compounds read low] | [7] | [8] | [9]

C[C@H]1CCCCO[C@H](CN(C)Cc2ccc(Cl)c(Cl)c2)[C@@H](C)CN([C@@H](C)CO)C(=O)c2cc(NC(=O)Nc3ccc(F)cc3)ccc2O1
inactive: [1] | [2] | [3] | [4] | [5] | [6] -19.8% [at 0.26 µM, active compounds read low] | [7] | [8] | [9]

O=C(C[C@H]1CC[C@H]2[C@@H](COC[C@@H](O)CN2S(=O)(=O)c2ccccc2Cl)O1)N1CCC(Cc2ccccc2)CC1
inactive: [1] | [2] | [3] | [4] | [5] | [6] 32.6% [at 1 µM, active compounds read low] | [7] | [8] | [9]

Cc1ccc(S(=O)(=O)N(C)C[C@@H]2Oc3c(NC(=O)c4ccc(-c5nccs5)cc4)cccc3C(=O)N([C@@H](C)CO)C[C@@H]2C)cc1
inactive: [1] | [2] | [3] | [4] | [5] | [6] 61.7% [at 0.26 µM, active compounds read low] | [7] | [8] | [9]

C[C@@H]1CCCCO[C@H](CN(C)CC2CCCCC2)[C@H](C)CN([C@H](C)CO)C(=O)c2cc(NS(=O)(=O)c3ccc(Cl)cc3)ccc2O1
inactive: [1] | [2] | [3] | [4] | [5] | [6] 10.1% | [7] | [8] | [9]

C[C@@H]1CCCCO[C@@H](CN(C)CC2CCCCC2)[C@@H](C)CN([C@@H](C)CO)C(=O)c2cc(NC(=O)Nc3ccc(C(F)(F)F)cc3)ccc2O1
inactive: [1] | [2] | [3] | [4] | [5] | [6] 17.1% [at 0.5 µM, active compounds read low] | [7] | [8] | [9]

Cc1ccc(S(=O)(=O)Nc2ccc3c(c2)C(=O)N([C@H](C)CO)C[C@H](C)[C@H](CN(C)C(=O)c2ccccc2)OCCCC[C@H](C)O3)cc1
inactive: [1] | [2] | [3] | [4] | [5] | [6] -23.6% | [7] | [8] | [9]

C[C@@H]1CN([C@H](C)CO)C(=O)Cc2cc(NC(=O)Nc3ccc(F)cc3)ccc2O[C@@H]1CN(C)Cc1ccc(Cl)c(Cl)c1
inactive: [1] | [2] | [3] | [4] | [5] | [6] 27.5% | [7] | [8] | [9]

C[C@H]1CN([C@@H](C)CO)C(=O)c2cccc(NC(=O)Nc3ccc(F)cc3)c2O[C@H]1CN(C)C(=O)Nc1ccc(C(F)(F)F)cc1
inactive: [1] | [2] | [3] | [4] | [5] | [6] 10.2% [at 0.26 µM, active compounds read low] | [7] | [8] | [9]

O=C(C[C@@H]1C[C@H]2c3cc(NC(=O)Nc4ccc(C(F)(F)F)cc4)ccc3O[C@H]2[C@H](CO)O1)NCCc1ccccc1
inactive: [1] | [2] | [3] | [4] | [5] | [6] 13% | [7] | [8] | [9]

C[C@@H]1CN([C@@H](C)CO)C(=O)Cc2cc(NC(=O)Nc3ccc(C(F)(F)F)cc3)ccc2O[C@H]1CN(C)S(=O)(=O)c1ccc(F)cc1
inactive: [1] | [2] | [3] | [4] | [5] | [6] 16.6% [at 1 µM, active compounds read low] | [7] | [8] | [9]

C[C@@H]1CN([C@H](C)CO)C(=O)c2cc(NC(=O)Nc3ccccc3)ccc2O[C@@H](C)CCCCO[C@H]1CN(C)Cc1ccc(Cl)c(Cl)c1
inactive: [1] | [2] | [3] | [4] | [5] | [6] -19.3% | [7] | [8] | [9]

COc1cccc(S(=O)(=O)N(C)C[C@H]2OCc3ccccc3-c3c(n(C)c4ccccc34)C(=O)N([C@@H](C)CO)C[C@H]2C)c1
inactive: [1] | [2] | [3] | [4] | [5] | [6] -13.7% | [7] | [8] | [9]

C[C@H](CO)N1C[C@H](C)[C@H](CN(C)Cc2ccc3c(c2)OCO3)OCCCC[C@H](C)Oc2ccc(NS(=O)(=O)c3ccc(Cl)cc3)cc2C1=O
inactive: [1] | [2] | [3] | [4] | [5] | [6] 2.84% | [7] | [8] | [9]

COc1ccc(S(=O)(=O)N(C)C[C@H]2Oc3ccc(NC(=O)Nc4ccc(C(F)(F)F)cc4)cc3CC(=O)N([C@H](C)CO)C[C@@H]2C)cc1
inactive: [1] | [2] | [3] | [4] | [5] | [6] 26.7% [at 16 µM, active compounds read low] | [7] | [8] | [9]

COc1ccccc1-c1ccc2c(c1)[C@H]1[C@H](CCN1S(=O)(=O)c1ccccc1F)[C@H](CO)N2
inactive: [1] | [2] | [3] | [4] | [5] | [6] -17.4% | [7] | [8] | [9]

CC(C)CC#Cc1ccc2c(c1)O[C@H](CN(C)S(=O)(=O)c1ccc(F)cc1)[C@H](C)CN([C@@H](C)CO)S2(=O)=O
inactive: [1] | [2] | [3] | [4] | [5] | [6] -39.6% | [7] | [8] | [9]

C[C@H](CO)N1C[C@H](C)[C@H](CN(C)Cc2ccc3c(c2)OCO3)Oc2ccc(NC(=O)Nc3cccc4ccccc34)cc2C1=O
inactive: [1] | [2] | [3] | [4] | [5] | [6] 49.4% [at 4.2 µM, active compounds read low] | [7] | [8] | [9]

C[C@@H]1CCCCO[C@H](CN(C)C(=O)Nc2ccc(C(F)(F)F)cc2)[C@@H](C)CN([C@@H](C)CO)C(=O)c2cc(NC(=O)Nc3ccccc3)ccc2O1
inactive: [1] | [2] | [3] | [4] | [5] | [6] -5.92% [at 16 µM, active compounds read low] | [7] | [8] | [9]

C[C@H]1CN([C@@H](C)CO)C(=O)Cc2cc(NC(=O)Nc3ccc(C(F)(F)F)cc3)ccc2O[C@H]1CN(C)C(=O)Nc1ccc(C(F)(F)F)cc1
inactive: [1] | [2] | [3] | [4] | [5] | [6] 24.3% [at 0.56 µM, active compounds read low] | [7] | [9]
